Results taken from PubChem BioAssay (NCI).
This is part of a sample that, as a whole, favours compounds with a hit. Of some 83,000 tested, about 20% had one in any assay.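 How to read the values: 0–100, growth inhibition (40 = 60% inhibited); 0, no net growth; -100 to 0, cell death (-40 = 40% of starting cells died; -100 = all dead).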 Unmarked numbers belong to inactive results. Activity calls are given as the source filed them. Rule for the calls: active = growth percent below 10; inactive = the rest.

How the values were obtained:
Assay in all cases: NCI-60 one-dose screen, 48 h (100 = growth as untreated, 0 = no growth, -100 = all killed)
[1] = test system: NCI-H23 lung; details: 10 µM unless noted
[2] = test system: NCI-H226 lung; details: 10 µM unless noted
[3] = test system: NCI-H322M lung; details: 10 µM unless noted
[4] = test system: HOP-62 NSCLC; details: 10 µM unless noted
[5] = test system: NCI-H460 lung; details: 10 µM unless noted
[6] = test system: HOP-92 NSCLC; details: 10 µM unless noted
[7] = test system: NCI-H522 lung; details: 10 µM unless noted
[8] = test system: A549/ATCC NSCLC; details: 10 µM unless noted
[9] = test system: 786-0 renal; details: 10 µM unless noted
[10] = test system: COLO 205 colon; details: 10 µM unless noted
[11] = test system: DU-145 prostate; details: 10 µM unless noted
[12] = test system: K-562 leukemia; details: 10 µM unless noted
[13] = test system: MALME-3M melanoma; details: 10 µM unless noted
[14] = test system: MDA-MB-231 breast; details: 10 µM unless noted
[15] = test system: RXF 393 renal; details: 10 µM unless noted
[16] = test system: SF-268 CNS; details: 10 µM unless noted
[17] = test system: SF-295 CNS; details: 10 µM unless noted
[18] = test system: SF-539 CNS; details: 10 µM unless noted
[19] = test system: UACC-257 melanoma; details: 10 µM
[20] = test system: M14 melanoma; details: 10 µM unless noted

SMILES	growth [1]	growth [2]	growth [3]	growth [4]	growth [5]	growth [6]	growth [7]	growth [8]	growth [9]	growth [10]	growth [11]	growth [12]	growth [13]	growth [14]	growth [15]	growth [16]	growth [17]	growth [18]	growth [19]	growth [20]
COc1ccc2c(c1)oc1c3[nH]c4ccccc4c3c3c(c21)C(=O)N(O)C3=O	31.6%	79.9%	65.5%	13.2%	5.34% (active)	98.7%	43%	74.3%	31.1%	69.5%	38.2%	31.2%	64.4%	82.9%	31.9%	33.5%	29.7%	28.9%	78.8%	29.9%
Cc1cc(-c2ccc3nc(N)sc3c2)nc2ccc3[nH]ncc3c12	39.4%	53%	67.1%	31.6%	14%	36.2%	6.95% (active)	45.4%	64.8%	12.5%	48.1%	21.1%	33.4%	46.2%	47%	49.5%	29.2%	20.9%	46.4%	19.7%
CCOc1c(C#N)c(Nc2ccc(S(N)(=O)=O)cc2)c(C#N)c2nnc(C)n12	93.5%	105%	100%	104%	111%	98%	95.3%	104%	110%	105%	109%	110%	99.1%	90.6%	132%	99%	105%	97.2%	104%	100%
CCOC(=O)c1ccc(N/C=C/C(=O)c2ccccc2)cc1	103%	105%	97%	111%	104%	124%	94.8%	101%	94%	101%	101%	98.8%	107%	105%	99%	102%	93.4%	101%	108%	97%
Cc1ccc(-c2cc3nc(C(Cl)Cl)nc(-c4ccccc4)n3n2)cc1	95.4%	103%	74.3%	73.6%	46.9%	94.9%	98.1%	77.5%	94.4%	54.3%	2.08% (active)	90.4%	122%	79.7%	70.4%	89%	79.8%	90.8%	112%	112%
C#C[C@]1(O)CC[C@H]2[C@@H]3CC=C4c5sc(Nc6cc(Cl)ccn6)nc5CC[C@]4(C)[C@H]3CC[C@@]21C	35.4%	22.9%	59.3%	14.1%	13.5%	18.4%	30.2%	37.5%	-70.8% (active)	21.2%	42.5%	7.33% (active)	-21.9% (active)	32.6%	-52.8% (active)	10.7%	-68.7% (active)	-53.2% (active)	-35.3% (active)	-51.8% (active)
C/C(=C(/C)C1CC1CCN(C(=O)c1ccccn1)S(=O)(=O)c1ccc(C)cc1)C1CCCCC1 (stereo not given)	84.2%	97%	105%	102%	100%	104%	85.1%	97%	95.5%	108%	98.9%	96.8%	104%	91.5%	115%	97.5%	90.4%	99.4%	96.7%	101%
CN1CCN(Cc2ccc(NC(=O)c3cncc(C#Cc4cnc5ccc(O[C@H]6CCOC6)nn45)c3)cc2C(F)(F)F)CC1	-53.5% (active)	-63.8% (active)	-36.4% (active)	-77.7% (active)	-77.7% (active)	-38.3% (active)	-72.1% (active)	-87.7% (active)	-89.7% (active)	-89.1% (active)	-78.9% (active)	0.583% (active)	-87.5% (active)	-59.7% (active)	-76.9% (active)	-63.8% (active)	-81.8% (active)	-92% (active)	-52% (active)	-87.2% (active)
N#C/C(=C\c1ccc(N2CCCCC2)cc1)C(=O)Nc1sc2c(c1C#N)CCC2	93.8%	88.1%	99.4%	94.7%	74.8%	89.4%	92.7%	90.6%	101%	118%	101%	90.7%	100%	96.4%	83.5%	90.3%	95.8%	89.6%	91.7%	102%
O=C1c2c(c3c4cc(Br)ccc4[nH]c3c3ccc4ccccc4c23)C(=O)N1CCN1CCCCC1	37.8%	69.2%	78%	33.8%	-67.7% (active)	51.3%	68%	7.63% (active)	-84.2% (active)	61.7%	22.9%	-50.3% (active)	68.1%	77.7%	59.5%	38.4%	23.7%	38.7%	93%	20%
c1ccc(-c2c(-c3ccccc3)[n+](Cc3ccc4ccccc4c3)c(-c3ccccc3)n2Cc2ccc3ccccc3c2)cc1	-81% (active)	-66.8% (active)	-97% (active)	-66.9% (active)	-75.6% (active)	-89.8% (active)	-76.2% (active)	-74.3% (active)	-76.9% (active)	-57.8% (active)	-92.6% (active)	-30.9% (active)	-82.5% (active)	-85.6% (active)	-91.9% (active)	-73.5% (active)	-91.3% (active)	-90% (active)	-56.6% (active)	-72% (active)
O=C1[C@H]2Cc3c([nH]c4ccccc34)[C@H](c3ccc(Cl)cc3)N2C(=O)CN1C1CCN(Cc2c(Cl)cccc2Cl)CC1	86.5%	72.5%	96.9%	80.1%	68%	55.1%	75.3%	66.9%	66%	54.8%	76.9%	6.9% (active)	79.6%	72.5%	53.9%	64.2%	86.8%	75.2%	101%	71.5%
CCN1C(=O)N(CC)C2SC(N/N=C/C=C/c3ccccc3OC)=NC21 (stereo not given)	30.4%	54.9%	44.8%	47.3%	2.9% (active)	39.1%	1.31% (active)	27.1%	23.8%	7.22% (active)	12.9%	18.3%	50.4%	26.5%	20.5%	50.9%	5.32% (active)	-10.6% (active)	73.5%	0.965% (active)
CCOC(=O)c1c(NCC(=O)Nc2ccc(Br)cc2)sc2c1CCCC2	26.3%	40.7%	85.6%	69.2%	68.9%	67.7%	-48.8% (active)	73.2%	21.2%	33.3%	66.7%	10.8%	21.7%	36.5%	-50.1% (active)	58.4%	39.1%	12%	76.2%	46.3%
O=C(COc1ccc(/C=C2\SC(=O)NC2=O)cc1)Nc1ccc(C(=O)/C=C/c2cc3ccccc3nc2Cl)cc1	65.3%	74.9%	97.8%	103%	86%	88.2%	65.8%	78.6%	83.6%	96.3%	88.7%	41%	98.5%	86.6%	1.92% (active)	78.2%	75.6%	81.5%	75.3%	80%
COc1cc(/C=C2\SC(=O)NC2=O)ccc1OCC(=O)Nc1ccc(C(=O)/C=C/c2cc3ccccc3nc2Cl)cc1	68.6%	96.2%	99.2%	107%	96.3%	82.5%	72.5%	102%	101%	116%	96.9%	49.4%	89%	88.6%	77.1%	85.8%	87%	83.2%	86.3%	85.6%
